Results as given in PubChem BioAssay (NCATS).
Values joined by “and” are separate entries in the source; they are usually repeats but may differ in a detail not shown here. Equal values may be shown once. Records with an inconclusive call do not appear. Where a structure was tested more than once in an assay, its records may differ in their call. Active and inactive are the calls of the source. Calls follow the shape of the dose curve; as a rule, active = well fitted curve in the direction sought with a large enough effect; inconclusive = small, poorly fitted or top-dose-only effect, or another doubt; inactive = no such curve, though single readings can be large; an effect the other way counts as inactive or inconclusive.

Experiments:
[1] = Viability qHTS for spleen associated tyrosine kinase inhibitor (SYKi) naive MV4-11 cells (AID 1963823); also: nearly all actives have a fitted effect of over 40% in size
Method in brief: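 CellTiter-Glo luminescence, 10 min room-temperature incubation, gave viability. Cells: naive MV4-11 (500/well), treated 72 hr at 37 C, 5% CO2.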

[2] = Viability qHTS for spleen associated tyrosine kinase inhibitor (SYKi) drug resistant MV4-11 cells (AID 1963824); also: nearly all actives have a fitted effect of over 35% in size
Method in brief: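 CellTiter-Glo luminescence, read 10 min after reagent addition, reports viability after a 72 hr compound exposure. Cells are an MV4-11 line made resistant to SYK inhibition, seeded at 500 per well onto compound-containing plates.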

[3] = Cellular viability qHTS for adrenocortical cancer (ACC) cell line SW-13 (AID 1963989); details: SW-13 ACC cells viability, CellTiter-Glo, 48 h; activity (max response): stronger effect = lower value; also: nearly all actives have a fitted effect of over 65% in size;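 as to activity (max response): cells grown in serum-free medium with ITS supplement; % is scaled to controls: 0 for no effect and ±100 for the full control effect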
Method in brief: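 48 h treatment, SW-13 in ITS/DMEM serum-free; doses up to 46 uM; readout CellTiter-Glo luminescence; curve fit four-parameter logistic.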

[4] = Cellular viability qHTS for adrenocortical cancer (ACC) cell line NCI-H295R (AID 1963990); also: nearly all actives have a fitted effect of over 60% in size;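 as to activity change, negative = viability loss: 0% = DMSO only wells and -100% = full killing with cytotoxic reference compound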
Method in brief: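 Compound titrations (up to 46 uM final) are applied to NCI-H295R cultures for 48 h at 37C. Viable cell number is estimated by CellTiter-Glo signal, normalised to DMSO and doxorubicin controls.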
Potency is read from the fitted curve at half-maximal effect.

SMILES	Potency [1]	Potency [2]	activity (max response) [3]	Potency [4]	Potency [3]	viability (% of control) [1]	viability, % of control [2]	activity change, negative = viability loss [4]
CCC(Cc1c(I)cc(I)c(N)c1I)C(=O)O (stereo unspecified)	inactive	inactive	1.75% (inactive)	inactive				
CCn1ccnc1CC1COc2ccccc2O1 (stereo unspecified)	inactive	inactive	8.12% (inactive)	inactive				
Cc1ccc(S(=O)(=O)Nc2cc(C(F)(F)F)ccc2C(=O)Nc2nc(-c3ccccc3)cs2)cc1	2.95 µM (active)	2.95 µM (active)		2.51 µM (active)	2.24 µM (active)			
O=C(Nc1ccnc(NC(=O)C2CC2)c1)c1c(Cl)cccc1Cl	5.17 µM (active)	4.68 µM (active)		11.2 µM (active)	15.8 µM (active)			
Cn1cc(-c2c[nH]c3ncnc(N4CCOCC4)c23)cn1	13.2 µM (active)	14.8 µM (active)	0.0559% (inactive)	inactive				
COc1cc(N2CCN(C)CC2)ccc1Nc1nccc(-c2cn(C)c3cnccc23)n1	116 nM (active) and 209 nM (active)	517 nM (active) and 590 nM (active)	-3.47% (inactive)	25.1 µM (active)				
CCC1(c2cnc[nH]2)Cc2ccccc2C1	inactive	inactive	-4.6% (inactive)	inactive				
CC(C)Oc1ccc(-c2nn([C@@H](C)c3oc4ccc(F)cc4c(=O)c3-c3cccc(F)c3)c3ncnc(N)c23)cc1F	14.8 µM (active)	11.8 µM (active)	7.73% (inactive)	inactive				
CC(C)(C)Sc1c(CC(C)(C)C(=O)O)n(Cc2ccc(Cl)cc2)c2ccc(OCc3ccc4ccccc4n3)cc12	inactive and 16.6 µM (active)	inactive and 11.8 µM (active)	0.331% (inactive)	inactive				
O=S(=O)(NCCNC/C=C/c1ccc(Br)cc1)c1cccc2cnccc12	5.17 µM (active) and 4.68 µM (active)	9.2 µM (active) and 11.8 µM (active)		28.2 µM (active)	31.6 µM (active)			
CC(C)(Cc1ccc2ccccc2c1)NC[C@@H](O)COc1cccc(Cl)c1C#N	6.61 µM (active)	6.61 µM (active)		6.31 µM (active)	6.31 µM (active)			
Fc1ccc(-c2csc3ncnc(NCc4ccc5c(c4)OCO5)c23)cc1	1.66 µM (active)	1.66 µM (active)		25.1 µM (active)	15.8 µM (active)			
Cc1cccc(OCC(O)CNC(C)(C)C)c1C (stereo unspecified)	inactive	inactive	-1.22% (inactive)	inactive				
CC[C@]1(O)C[C@@H]2CN(CCc3c([nH]c4ccccc34)[C@@](C(=O)OC)(c3cc4c(cc3OC)N(C)[C@H]3[C@@](O)(C(=O)OC)[C@H](OC(C)=O)[C@]5(CC)C=CCN6CC[C@]43[C@@H]65)C2)C1	211 nM (active) and 36.6 nM (active)	inactive and 94.4 nM (active) and 18.4 nM (active)		116 nM (active) and 291 nM (active)	25.9 nM (active) and 92 nM (active)			
NCC[C@H](O)C(=O)N[C@@H]1C[C@H](N)[C@@H](O[C@H]2O[C@H](CN)[C@@H](O)[C@H](O)[C@@H]2O)[C@H](O)[C@@H]1O[C@H]1O[C@H](CO)[C@@H](O)[C@H](N)[C@@H]1O			11.7% (inactive)			113% [at 0.588 µM] (inactive)	95% [at 0.588 µM] (inactive)	7.11% [at 0.587 µM] (inactive)
Cc1c(F)cc(C(=O)NC2CC2)cc1-c1ccc(C(=O)NCC(C)(C)C)cn1	0.164 µM (active)	0.461 µM (active)	1.4% (inactive)	inactive				
COc1ccc2cc1Oc1cc3c(cc1OC)CC[N+](C)(C)[C@H]3Cc1ccc(cc1)Oc1c(OC)c(OC)cc3c1[C@@H](C2)[N+](C)(C)CC3	inactive	inactive	15.7% (inactive)	inactive				
CN(C)C(=S)SC(=S)N(C)C	1.68 µM (active)	1.68 µM (active)		2.31 µM (active)	9.2 µM (active)			
Cc1onc(-c2c(Cl)cccc2Cl)c1C(=O)N[C@@H]1C(=O)N2[C@@H]1SC(C)(C)[C@@H]2C(=O)O	inactive	inactive	1.28% (inactive)	inactive				
CC(=O)O[C@]1(C(C)=O)CC[C@H]2[C@@H]3C[C@H](C)C4=CC(=O)CC[C@]4(C)[C@H]3CC[C@@]21C	8.41 µM (active) and 13.2 µM (active)	9.44 µM (active) and 13.2 µM (active)	-20.8% (inactive)	inactive				
CC(C)(C)c1ccc(C(=O)CCCN2CCC(OC(c3ccccc3)c3ccccc3)CC2)cc1	13.3 µM (active)	11.9 µM (active)		5.8 µM (active)	13 µM (active)			
COCCNCc1ccc(-c2cc3nccc(Oc4ccc(NC(=S)NC(=O)Cc5ccc(F)cc5)cc4F)c3s2)nc1	0.0164 µM (active)	0.0259 µM (active)		12.6 µM (active)	28.2 µM (active)			
CCCCCCCCCCCCCCCCOCCCOP(=O)(O)COC(CO)Cn1ccc(N)nc1=O (stereo unspecified)	2.59 µM (active)	3.26 µM (active)	-4.49% (inactive)	inactive				
O=Cc1ccc(O)c(O)c1O	inactive	inactive	-7.42% (inactive)	18.4 µM (active)				
